Test results reported in PubChem BioAssay AID504832 (National Center for Advancing Translational Sciences (NCATS), 2011).
The whole screen tested about 310,000 compounds, of which about 18,000 (5.8%) were called active. Where a call stands in place of a potency, no number is given. About 22% were inconclusive and are not listed. Calls come from the whole dose curve; as a rule, active = well fitted inhibition curve with a large enough effect; inconclusive = small, poorly fitted or top-dose-only effect, or another doubt; inactive = no such curve, though single readings can be large or run the other way. For the sample, actives were picked, then their nearest neighbours and some compounds at random.

Assay: Primary qHTS for delayed death inhibitors of the malarial parasite plastid, 48 hour incubation
Details: P. falciparum luciferase growth in erythrocytes; series mostly up to 28.7 µM
Summary of the method: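 First compound was added to culture medium, then infected red cells at 0.1% parasitemia and 2% hematocrit (final). After incubation at 37 C under 5% CO2, luciferase detection reagent was dispensed and light output recorded.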
Potency is the fitted concentration of half-maximal effect.

| Compound | Potency | activity change, negative = inhibition |
| --- | --- | --- |
| Cc1cccc(NC(=O)C2CCCN(C(=O)Nc3ccc(F)cc3)C2)c1C (stereo not drawn) | inactive | – |
| CC(=O)Nc1ccc(S(=O)(=O)N2CCC(C(=O)NC3CC3)CC2)cc1 | inactive | – |
| CCn1c(C(O)c2cc(OC)ccc2OC)nc2ccccc21 (stereo not drawn) | inactive | – |
| COC(=O)C1=C(C)N(C)C(=S)NC1c1ccccc1 (stereo not drawn) | inactive | – |
| O=C(Cn1c(-c2ccccn2)nc2ccccc21)NCCN1CCOCC1 | inactive | – |
| Cc1ccc(-c2nn(-c3ccccc3)cc2CN(Cc2ccccc2)C(=O)CCC(=O)O)o1 | inactive | – |
| Cc1ccc(-n2ncc3c2CCCC3NC(=O)c2cnccn2)cc1C (stereo not drawn) | inactive | – |
| C/C(=N/NC(=O)c1ccn(C)n1)c1ccncc1 | inactive | – |
| COc1ccc(S(=O)(=O)N2CCCC(C(=O)N3CCN(C)CC3)C2)cc1C (stereo not drawn) | inactive | – |
| Cc1ccc(OCCCC(=O)Nc2ccc(S(=O)(=O)Nc3cc(C)nc(C)n3)cc2)cc1 | inactive | – |
| CCOc1cccc(-c2nnc(SCC(=O)NC3CC3)n2C)c1 | inactive | – |
| COc1cc(CN2CCCN(C)CC2)c([N+](=O)[O-])cc1OC | inactive | – |
| O=C(CC1N=C2c3ccccc3N=C(SCc3ccccc3Cl)N2C1=O)NCc1ccco1 (stereo not drawn) | 4.65 µM (active) | – |
| Cc1cnc(C(=O)Oc2cccc(Cl)c2Cl)cn1 | inactive | – |
| Cn1nccc1C(=O)NC1CCCc2c1cnn2-c1ccccc1F (stereo not drawn) | inactive | – |
| COc1cccc(NC(=O)C/C(C)=N/NC(=O)C2CCCCC2)c1 | inactive | – |
| CC1CCC(NS(=O)(=O)c2ccc3c(c2)CC(=O)N3)CC1 (stereo not drawn) | inactive | – |
| CCCNC(=O)CCc1c(C)nc2c(c(C)nn2-c2ccccc2)c1C | inactive | – |
| O=C(O)c1cc([N+](=O)[O-])c(Nc2cccc3ccccc23)c([N+](=O)[O-])c1 | inactive | – |
| CCCOc1cccc(C(=O)Nc2ccccc2C(=O)N2CCN(C)CC2)c1 | inactive | – |
| CCn1c(SCC(=O)NNC(=O)c2ccc(OC)cc2)nnc1C(C)C | inactive | – |
| COc1ccc(CNC(=O)CNC(=O)c2sc3ccccc3c2Cl)cc1OC | inactive | – |

| Compound | Potency | activity change, negative = inhibition |
| --- | --- | --- |
| Cn1cc(CNC(=O)c2ccc(OC3CCN(Cc4ccccn4)CC3)cc2)cn1 | inactive | – |
| CCc1ccc(NC(=O)Cn2nnc(C(=O)NCc3ccc4c(c3)OCO4)c2N)cc1 | inactive | – |
| CCN1CCCC1CNC(=O)c1cc2cc(OC)c(OC)cc2[nH]1 (stereo not drawn) | inactive | – |
| Cc1nnc(SCC(=O)NCc2ccccc2)s1 | inactive | – |
| CC(C)NC(=O)N1CCN(c2ccncc2S(=O)(=O)N2CCCCC2)CC1 | inactive | – |
| COCCC(=O)N1CCC(Oc2ccc(C(=O)NCc3ccon3)cc2)CC1 | inactive | – |
| CCOC(=O)c1c(C)[nH]c(C(=O)OCC(=O)N2CCCC2=O)c1C | inactive | – |
| COc1cc(C(C(=O)NC2CCCC2)N(C(=O)c2ccco2)c2ccccc2C(C)=O)cc(OC)c1OC (stereo not drawn) | inactive | – |
| Cc1nn2c(c1-c1ccccc1)N=C(c1ccco1)CC2c1ccccc1 (stereo not drawn) | 14.7 µM (active) | – |
| Fc1ccc2[nH]c3c(N4CCN(Cc5ccc6c(c5)OCO6)CC4)ncnc3c2c1 | 5.22 µM (active) | – |
| Cn1cc(/C=C/c2nc3ccccc3c(=O)n2-c2cccc([N+](=O)[O-])c2)c2ccccc21 | 10.4 µM (active) | – |
| CCOC(=O)c1cnc(-c2ccccc2)nc1Oc1ccc(C)cc1 | 3.29 µM (active) | – |
| Cc1ccc(N(C(=O)c2ccc(CN3CCOCC3)o2)C(C(=O)NCCC(C)C)c2cccs2)c(C)c1 (stereo not drawn) | 10.4 µM (active) | – |
| O=C1c2ccccc2NC(c2ccc(-c3cccc(Cl)c3)o2)N1O (stereo not drawn) | inactive | – |
| CCOC(=O)c1c(-c2ccccc2)oc2ccc(OC(=O)N(C)C)cc12 | inactive | – |
| COc1ccc2[nH]c(C)c(CCN(Cc3cccs3)C(=S)Nc3ccccc3OC)c2c1 | 11.7 µM (active) | – |
| C=CCn1c(CCc2ccc(OC(C)C)cc2)n[nH]c1=S | inactive | – |
| N=C(N)SCc1cccc2ccccc12 | 9.28 µM (active) | – |
| CCOCCCNC(=O)c1cc2c(=O)n3ccccc3nc2s1 | inactive | – |
| COc1ccc(S(=O)(=O)N2CCN(C)CC2)c(C)c1 | inactive | – |
| COc1ccc(C(=O)n2nc(C)c(Br)c2C)cc1OC | inactive | – |
| O=C(C(c1ccccc1)c1ccccc1)N1CCN(CC(O)COc2ccccc2)CC1 (stereo not drawn) | 10.4 µM (active) | – |

| Compound | Potency | activity change, negative = inhibition |
| --- | --- | --- |
| CC1(C)C(C=C(Cl)Cl)C1C(=O)NC(O)C(=O)c1ccccc1 (stereo not drawn) | inactive | – |
| Cc1cc(C)cc(OCC(=O)Nc2ccc(N3CCOCC3)cc2N2CCOCC2)c1 | 11.7 µM (active) | – |
| CC(=O)c1cccc(NC(=O)c2cc(C)nn2-c2ccccc2)c1 | – | -2.83% [at 0.00184 µM] (inactive) |
| Oc1ccc(N=Nc2nccs2)c(O)c1 | 9.28 µM (active) | – |
| CC(=O)C(C)n1cnc2scc(-c3ccc(C)cc3)c2c1=O (stereo not drawn) | inactive | – |
| COc1cccc(C(=O)N2CCC(n3nccc3NC(=O)C3CCOC3)CC2)c1 (stereo not drawn) | inactive | – |
| O=C(CCc1nnc2ccc(NCc3ccco3)nn12)Nc1cc(F)ccc1F | inactive | – |
| CN(CC(=O)Nc1cccc(F)c1)C(=O)C1CSC2(C)CCC(=O)N12 (stereo not drawn) | inactive | – |
| Cc1cc(Oc2ccc(Cl)cc2)nc(SCC(=O)c2ccccc2)n1 | inactive | – |
| CCN(CC)c1ccc2cc(C(N)=O)/c(=N\NC(=O)c3ccncc3)oc2c1 | inactive | – |
| CCN(CC)CCNCc1ccc(OCc2ccc(Cl)nc2)c(OC)c1 | 10.4 µM (active) | – |
| COc1ccc(CCNC2=C(Cl)C(=O)N(Cc3ccccc3)C2=O)cc1OC | 11.7 µM (active) | – |
| CCc1sc(C(=O)N2CCN(CC(=O)Nc3cccc(F)c3)CC2)cc1C | inactive | – |
| Cn1c(CNC(=O)c2ccco2)nnc1SCC(=O)N1CCN(c2ccccc2)CC1 | inactive | – |
| Cn1c(-c2ccco2)nc2cc3ccccc3cc21 | inactive | – |
| COc1ccc2c(c1)SC(C)CC2=O (stereo not drawn) | inactive | – |
| COCC1CCN(C(=O)CCc2nnc(C3(c4ccc(Cl)cc4)CCC3)o2)C1 (stereo not drawn) | inactive | – |
| CCCCCCCCCCCCN1C(=O)CSC1c1cccnc1 (stereo not drawn) | 1.85 µM (active) | – |
| CC(=O)Nc1ccc(CN2CCC(Oc3ccc(C(=O)N4CCCC4)cc3)CC2)cc1 | inactive | – |
| Cn1c(SCc2ccc(F)cc2)nnc1-c1ccncc1 | inactive | – |
| CC(C)Cc1nnc(NC(=O)CCc2ccccc2)s1 | inactive | – |
| O=C(CSc1ccc(-c2ccccn2)nn1)Nc1ccccc1 | inactive | – |

| Compound | Potency | activity change, negative = inhibition |
| --- | --- | --- |
| COc1ccc(CN2CCN(C(=O)c3cc(C4CC4)nn3-c3ccccc3)CC2)cc1F | 8.28 µM (active) | – |
| COc1ccc(Cl)cc1C(=O)NCC#N | inactive | – |
| Cn1nc(C(F)(F)F)c(C(=O)Nc2cccc(C(F)(F)F)c2)c1SCc1ccc(Cl)cc1 | 1.85 µM (active) | – |
| COc1ccc(N2CCN(S(=O)(=O)c3ccc4c(c3)N(C(C)=O)CCO4)CC2)cc1 | inactive | – |
| Cc1ccnc(NC(=O)CCNS(=O)(=O)c2ccc(C)c(C)c2)c1 | inactive | – |
| CCn1c(=O)c(C(=O)NCc2ccc3c(c2)OCO3)c(O)c2ccccc21 | inactive | – |
| C/C(=N\NC(=O)C1(C)CC1(Br)Br)c1ccc(C)cc1C (stereo not drawn) | inactive | – |
| CSc1ccccc1NC(=O)c1cnc2sc(C)cn2c1=O | inactive | – |
| COCCOC(=O)C1=C(C)NC(=O)NC1c1ccc(Cl)cc1 (stereo not drawn) | inactive | – |
| O=C1c2ccccc2C(=O)C1c1ccccc1F | inactive | – |
| CN(CCOc1ccc(Br)cc1)CC(=O)Nc1cccc(S(=O)(=O)NC2=NCCC2)c1 | inactive | – |
| COc1ccc(Cl)cc1C(=O)NCc1cn(C)nc1C | inactive | – |
| Cc1c(O)c(C)c2c(c1O)C(=O)C[C@@H](c1ccccc1)O2 | 13.1 µM (active) | – |
| Cc1c(C)n2c(SCC(=O)N3CCCC3)nnc2[nH]c1=O | inactive | – |
| O=C(CSc1nc2nccnc2c(=O)n1Cc1cccs1)Nc1ccccc1F | 10.4 µM (active) | – |
| COCCOC1CCN(C(=O)c2ccc(OC)c(OC3CCN(C(C)C)CC3)c2)CC1 | inactive | – |
| Cn1nnnc1SCc1cc(=O)[nH]c2ccccc12 | inactive | – |
| O=C(c1cc(COc2cccc(C(F)(F)F)c2)on1)N1CCSCC1 | inactive | – |
| Cc1[nH]c2ccccc2c1C(=O)CN1CCCC(C)C1 (stereo not drawn) | inactive | – |
| CC(=O)c1cccc(NC(=O)C2CCN(C(=O)c3ccccc3Cl)CC2)c1 | inactive | – |
| CCCCn1c(N)c(N(Cc2ccccc2OC)C(=O)COc2cc(C)ccc2Cl)c(=O)[nH]c1=O | inactive | – |
| COc1ccc(N2CCN(C(=O)c3cccs3)CC2)cc1 | inactive | – |

| Compound | Potency | activity change, negative = inhibition |
| --- | --- | --- |
| COc1ccc(/C=C/c2c(-c3cccc(C)c3)oc3ccc(-c4ccc5c(c4)OCO5)cc23)cc1 | inactive | – |
| C=CCCN(Cc1ccccc1)S(=O)(=O)c1ccccc1Br | inactive | – |
| COCCNc1ccc(-c2n[nH]c(=O)c3ccccc23)cc1[N+](=O)[O-] | 4.65 µM (active) | – |
| COc1ccc(C2/C(=C(/O)c3ccccc3)C(=O)C(=O)N2C)c(OC)c1 (stereo not drawn) | inactive | – |
| COc1ccc(CN(C(=O)CSc2nnc(-c3ccc(OC)c(OC)c3)o2)c2ccc(F)cc2)cc1 | 9.28 µM (active) | – |
| CCc1nn(CCCC(=O)NCc2ccc(C)cc2)c(=O)c2cc3occc3n12 | inactive | – |
| CC(C)NC(=O)COCc1cc(-c2ccc3c(c2)OCO3)on1 | inactive | – |
| COc1cccc(C(=O)NCCS(=O)(=O)NCC2CCCO2)c1 (stereo not drawn) | inactive | – |
| COc1ccc(CC(=O)Nc2nc(-c3ccc(F)c(F)c3)cs2)cc1OC | inactive | – |
| O=C(CCCN1C(=O)/C(=C\c2ccco2)SC1=S)Nc1cccc2ccccc12 | inactive | – |
| Cc1cc(C)cc(N(CC(=O)NC2CCCC2)C(=O)CCC(=O)Nc2cc(C)on2)c1 | inactive | – |
| COCCNC(=S)N(Cc1cccnc1)Cc1ccc(OC)c(OC)c1 | inactive | – |
| CC1=NN(Cc2ccccc2)C(=O)/C1=C/c1ccc(N(C)C)cc1 | inactive | – |
| CCCc1nc2ccccc2c(C(=O)OCc2nnc(-c3cc(OC)c(OC)c(OC)c3)o2)c1CC | 4.65 µM (active) | – |
| O=C(c1ccccc1)c1ccc(C(=O)N2CCN(c3ccccc3)CC2)cc1 | inactive | – |
| CN(CC(=O)Nc1ccc(Cl)cc1)C(=O)c1ccc(COc2ccccc2)cc1 | inactive | – |
| CCOc1cc(/C=N/Nc2cc(C)nc3ccc(C)cc23)ccc1O | inactive | – |
| COC(=O)CNC(=O)c1cc(-c2ccncc2)nc2ccccc12 | inactive | – |
| Cc1nn(CCCC(=O)NCc2ccccc2Cl)c(=O)c2nccn12 | inactive | – |
| CCOC(=O)c1cccc(NC(=O)CN2C(=O)C3CC=CCC3C2=O)c1 (stereo not drawn) | inactive | – |
